HPGD block = blocks human HPGD enzyme activity. P15428. purified HPGD, NADH fluorescence kinetic, PGE2 substrate. Potency, µM, without a hit: at the highest dose activity change, negative = inhibition, usual class: inhibitors. 150,000 tested, 4.3% active; active = well fitted inhibition curve with a large enough effect, not every such curve was filed as active; inconclusive = small, poorly fitted or top-dose-only effect, or another doubt; inactive = no such curve, though single readings can be large or run the other way; note: potency is the fitted concentration of half-maximal effect; % is set by controls: 0 for no effect and ±100 for the full control effect
Target sequence (P15428 whole entry, looked up): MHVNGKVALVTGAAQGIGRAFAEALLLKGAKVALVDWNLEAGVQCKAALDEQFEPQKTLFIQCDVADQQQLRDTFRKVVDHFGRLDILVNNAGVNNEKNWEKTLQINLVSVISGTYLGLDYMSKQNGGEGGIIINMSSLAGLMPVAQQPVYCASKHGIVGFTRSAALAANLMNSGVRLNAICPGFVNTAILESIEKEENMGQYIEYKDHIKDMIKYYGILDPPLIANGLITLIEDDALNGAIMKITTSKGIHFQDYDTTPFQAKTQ
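NADH formation kinetics: reaction with 30 uM PGE2 and 1 mM NAD+ (final), 20 nM enzyme, Tris-HCl pH 8 with Tween 20, after 15 min compound preincubation at room temperature. Fluorescence change, last versus first of five reads.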
HTT aggregate = inhibitors of mutant huntingtin aggregate formation in PC12 cells; PC12 HttQ103-GFP aggregates, Acumen cytometry, 40 h; Potency, µM (doses to about 46.1 µM), inactives show top-dose activity change, negative = inhibition, most hits filed as inhibitors; 220,000 tested, 1.1% active; AID 1688; note: potency is the fitted concentration of half-maximal effect; % is set by controls: 0 for no effect and ±100 for the full control effect; nearly all actives have a fitted effect of over 60% in size
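Steps: seed 1500 PC12 HTTQ103-GFP cells/well; add tebufenozide, 100 nM final; add compound titration; add ATPLite reagent; quantify GFP aggregates by laser scanning cytometry.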
IMPase Li inh = cell-permeable IMPase inhibitors with lithium potentiation; CHO-M1 cells, IP1 TR-FRET (IP-One), carbachol + lithium; Potency, µM (highest dose often 59.4 µM), inactives show top-dose activity, negative = IMPase inhibition, usual class: inhibitors; 210,000 tested, 0.35% active;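 note: IP1 builds up when IMPase is blocked and the TR-FRET signal falls; potency is the fitted concentration of half-maximal effect; plate controls were basal vehicle for no effect and high inhibitor control for full effect; nearly all actives have a fitted effect of over 50% in size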
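IP1 accumulation measured by competitive TR-FRET in lysed CHO-M1 cells after 30 min compound exposure at 37C, with a small lithium addition to potentiate weak responses. Hill-equation AC50 from ratio and donor-channel data.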
IMPase cell inh = IMPase inhibition in cells. inhibition (IP1 accumulation), % at 46.1 µM. 120,000 tested, under 10 active. P97697. CHO-M1 cells, IP1 accumulation, HTRF TR-FRET ratio. AID 901; active = well fitted curve in the direction sought with a large enough effect in the signal ratio, not every such curve was filed as active; inconclusive = small, poorly fitted or top-dose-only effect, or a change in a side signal; inactive = no such curve, though single readings can be large or run the other way; the % refers to the signal ratio;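 note: cells stimulated with carbachol in lithium chloride buffer; plate controls were DMSO basal wells for no effect and reference inhibitor wells for full effect; higher means more IMPase inhibition seen as more IP1 and lower FRET ratio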
Target sequence (P97697 whole entry, looked up): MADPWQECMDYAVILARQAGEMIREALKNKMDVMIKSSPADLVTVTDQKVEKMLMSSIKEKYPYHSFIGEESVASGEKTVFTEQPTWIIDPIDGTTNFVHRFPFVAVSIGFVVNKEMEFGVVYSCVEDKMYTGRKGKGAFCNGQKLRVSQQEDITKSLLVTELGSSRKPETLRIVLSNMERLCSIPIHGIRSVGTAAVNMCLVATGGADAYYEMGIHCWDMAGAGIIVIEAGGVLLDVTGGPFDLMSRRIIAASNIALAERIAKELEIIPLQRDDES
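CHO-M1 cells (CHO stably expressing M1 receptor), compound up to 46 uM final, stimulated with carbachol (50 uM as added) in buffer with 50mM LiCl, pH 7.4, 30 min at 37C. Cytosolic IP1 read by TR-FRET; AC50 from Hill fits.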
ALDH1A1 inh = inhibitors of human aldehyde dehydrogenase 1A1 | P00352 | Purified ALDH1A1, NADH fluorescence, propionaldehyde substrate | Potency, µM (highest dose often 75.3 µM), for the others: at the highest dose activity, negative = inhibition, usual class: inhibitors | 220,000 tested, 7.3% active | AID 1030; active = well fitted inhibition curve with a large enough effect, not every such curve was filed as active; inconclusive = small, poorly fitted or top-dose-only effect, or another doubt; inactive = no such curve, though single readings can be large or run the other way;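 note: potency is the fitted concentration of half-maximal effect; plate controls were no enzyme wells and a reference inhibitor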
HTT cytoprotect = Huntington cell model cytoprotection by ATP luminescence; Potency, µM (top dose mostly 56.4 µM), for inactives: cytoprotection (ATP increase), hits mostly activators; AID 1471; PC12 HTT-Q103 induced, cytoprotection, ATP luminescence, 40 h; 230,000 tested, 0.14% active; note: potency is the fitted concentration of half-maximal effect; % of control where 0% means no effect; nearly all actives have a fitted effect of over 45% in size
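ATP quantification (ATPlite) reports survival of PC12 cells in which tebufenozide, 100 nM final, switches on Htt exon 1 with 103 glutamines linked to GFP; compounds are titrated.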
The depositor's hits bear a star; ? = inconclusive; . = no result given; [ ] = remark or other dose. Compounds with a hit are over-represented: about 9.4% of the library has one in this group of screens. Unless noted, calls come from the whole dose curve; as a rule, active = well fitted curve in the direction sought with a large enough effect; inconclusive = small, poorly fitted or top-dose-only effect, or another doubt; inactive = no such curve, though single readings can be large; an effect the other way counts as inactive or inconclusive.

SMILES	HPGD block	HTT aggregate	IMPase Li inh	IMPase cell inh	ALDH1A1 inh	HTT cytoprotect
O=C(/C=C/c1ccco1)N1CCN(S(=O)(=O)c2cccs2)CC1	.	4%[9.22 µM]	.	.	7.1µM*	9%[10 µM]
CN(CC(=O)O)S(=O)(=O)c1ccc2c(c1)NC(=O)CC(=O)N2	.	14%	-3%	.	3%	4%[10 µM]
C=CCN(CC=C)C(=S)NC(=O)Cc1cccc2ccccc12	.	-8%[9.22 µM]	6%	.	19µM*	0%[10 µM]
O=C(c1cc(Cl)ccc1Cl)N1CCN(c2ccccn2)CC1	-14%	-17%	0%[38.3 µM]	-1	-7%	-2%
CCc1cc2cc3c(cc2nc1SCC(=O)N1CCN(C(=O)c2ccco2)CC1)OCO3	-17%	-3%[9.22 µM]	6%[38.3 µM]	3	?	-37%
O=[N+]([O-])c1ccc(/C=N/n2c(-c3cccnc3)n[nH]c2=S)cc1	.	1%	.	1	2.8µM*	-6%[10 µM]
Cc1cc(NC(=O)c2cc(-c3cccs3)on2)no1	.	7.1µM*	.	-4	?	-36%
COCC(=O)Nc1cc(Sc2ccccc2)ccc1N=C(NC(=O)OC)NC(=O)OC	.	8%	.	.	.	-67%
Cn1cccc1Cc1nnc(SCC(=O)N2CCCCCC2)n1CCc1ccccc1	-9%	-1%	9%[38.3 µM]	0	25µM*	9%
O=C(NNC(=O)c1ccccc1C(=O)O)c1ccc(O)cc1	.	2%[9.22 µM]	-2%	.	-2%	-68%
Cn1c(=O)c(-c2ccccc2)nc2cnc(N3CCOCC3)nc21	.	.	-9%	.	?	-28%
Cc1ccc(S(=O)(=O)N2CCN(S(=O)(=O)N3CCOCC3)CC2)c(C)c1	-10%	-12%	20%[38.3 µM]	-2	13µM*	9%
Cc1cnc(CNc2ncncc2-c2ccccc2CN(C)C)cn1	-14%	.	20%	.	-5%	10%
Cc1[nH]c2ccccc2c1C1(O)C(=O)N(Cc2ccc3c(c2)OCO3)c2ccccc21 (configuration not stated)	-19%	?	14%[38.3 µM]	-11	0.71µM*	-86%
CCOC(=O)c1c(C)cc(OC)cc1O	?	.	-9%	.	-13%	-5%
c1ccc(-n2ncc3c(NCc4ccco4)ncnc32)cc1	?	11%	?	3	?	-21%
COc1cc2c(cc1OC)C1C(=O)c3ccc4c(c3OC1CO2)C=CC(C)(C)O4 (configuration not stated)	-13%	.	29%	.	2%	-140%
O=C1C(=Cc2cccs2)C(=O)c2ccccc21	?	?	10%	.	?	-29%[10 µM]
O=C(c1cc(C(F)(F)F)cc(C(F)(F)F)c1)N1CCC[C@@]2(CCN(c3ccncc3)C2)C1	-3%	.	2%	.	8%	-5%
CO[C@H]1COC(=O)[C@H](C)COC(=O)[C@@H](OCc2ccccc2)/C=C\[C@@H]1C	.	.	.	.	-15%[13.5 µM]	1%[10 µM]
O=C(c1csc(Nc2ccccc2Cl)n1)N1CCCC1	16µM*	-3%	-4%	5	22µM*	-10%[10 µM]
COc1ccc(Br)cc1CNc1ccc2[nH]c(=O)[nH]c2c1	.	16%	7%	.	-1%	30%
COC(=O)c1ccc2c(=O)n(CC3CCCO3)c(SCC(=O)Nc3ccccc3OC)nc2c1 (configuration not stated)	-12%	15%	?	5	14µM*	-7%
CCCCN(c1ccccc1)c1ncnc2c1cnn2C	-11%	.	-1%	.	8%[13.5 µM]	0%[10 µM]
COc1ccc(-c2nc3cnc(N(C)C)nc3n(C[C@H]3CCCO3)c2=O)cc1	.	.	-5%	.	?	-6%
SMILES	HPGD block	HTT aggregate	IMPase Li inh	IMPase cell inh	ALDH1A1 inh	HTT cytoprotect
Cc1cccc(-n2cc[nH]c2=S)c1C	.	?	.	9	11µM*	-13%[10 µM]
CC1CN(C2CCN(C(=O)COc3ccc(Cl)cc3)CC2)CC(C)O1 (configuration not stated)	-2%	-5%	40%[38.3 µM]	4	13µM*	3%
CCOC(=O)COn1c(=O)c(-c2ccc(OC)c(OC)c2)[n+]([O-])c2ccccc21	-25%	-15%	3%	6	35µM*	-28%[10 µM]
CCN(CC)CCNC(C(=O)Nc1cccc(C(C)=O)c1)c1ccccc1 (configuration not stated)	.	-2%	25%	.	14µM*	-26%
COc1ccc(/C=C(\C#N)C(=O)NCc2cccs2)cc1OC	-14%	5%	3%	.	1%	13%[10 µM]
CC1CC(C)(C)NC(=O)O1 (configuration not stated)	-2%	12%	4%[38.3 µM]	-12	-8%	-2%
COc1ccc(C)cc1NC(=O)CNc1ccccc1CN(C)C1CCCCC1	.	12%	20%	.	20µM*	1%[10 µM]
Cc1nc(NS(=O)(=O)c2ccccc2)sc1C(=O)NN	.	-7%[9.22 µM]	-2%	.	-7%	39%[10 µM]
COCCCNC(=O)C1CCC(CNS(=O)(=O)c2ccc(C)cc2)CC1 (configuration not stated)	.	-3%	2%	.	11µM*	-13%[10 µM]
COc1cc(/C=C2/NC(=O)N(Cc3ccccc3F)C2=O)ccc1Oc1ccc([N+](=O)[O-])cn1	-8%	-30%	6%	.	0.22µM*	.
COC(=O)[C@@H]1CC[C@H](C)[C@@H](c2ccc(C)cc2)N1C(=O)c1ccc(/C=N\OC[C@@H](O)[C@H]2O[C@H]3OC(C)(C)O[C@H]3[C@@H]2O)cc1	.	.	.	.	6%[13.5 µM]	3%[10 µM]
O=C(Nc1sc2c(c1C(=O)Nc1ccccc1Cl)CCCC2)c1ccccc1F	.	.	.	34	.	.
COc1ccc(C/C(C)=N/NC(=O)c2ccc(Cl)cc2)cc1	.	6%	4%	.	7.1µM*	-28%
CCC(=O)OCC(=O)[C@@]1(OC(=O)CC)[C@@H](C)C[C@@H]2[C@H]3CCC4=CC(=O)C=C[C@]4(C)[C@@]3(F)[C@@H](O)C[C@@]21C	-8%	.	6%	.	-1%	.
Nc1nc(N)c2[nH]cnc2n1 (tested in a mixture with another compound)	-9%	.	4%	.	11%[13.5 µM]	16%[10 µM]
Cc1ccc(C(=O)N2NC(c3ccccc3F)C3C(=O)N(c4cccc(C)c4)C(=O)C32)cc1 (configuration not stated)	-28%	3%	10%	.	2.5µM*	.
COCCn1c(SCC(=O)N2CCCc3ccccc32)nc2ccccc2c1=O	-7%	2%	3%[38.3 µM]	6	25µM*	-14%
CCn1c(SCC(=O)Nc2ccc(C(C)=O)cc2)nc2nc3c(cc2c1=O)CCCC3	-14%	13%	14%[38.3 µM]	6	0.89µM*	32%[10 µM]
CCCCC/C=C\C/C=C\C[C@H](O)/C=C/C=C\CCCC(=O)O	-2%	.	2%	.	0%	10%
CC(=O)O[C@H]1CC[C@]2(C)C(=CC[C@H]3[C@H]4C[C@H]5O[C@]6(CC[C@H](C)CN6)[C@H](C)[C@@H]5[C@]4(C)CC[C@@H]32)C1	-7%	.	-11%	.	-4%[13.5 µM]	-3%[10 µM]
Cc1c(NC2=C(Cl)C(=O)N(c3ccccc3)C2=O)c(=O)n(-c2ccccc2)n1C	-22%	-1%	38%[38.3 µM]	-1	?	-13%

From PubChem BioAssay
